# Assay outcomes as filed in PubChem BioAssay.
# Only some compounds are listed: those with a hit (about 22% of all), similar ones and a draw of the others.
# CYP2C9 inhib – blockers of cytochrome P450 2C9 activity – biochemical, luminescence, ADME assay, primary screen; inhibition, % at 5 µM; P11712; CYP2C9 Supersomes, luciferin-H conversion; actives 20% (n = 96,000); AID 777, 2007;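 active = blocking of liver enzyme CYP2C9 beyond about 50% at 5 µM, limit read from the data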
# Measles CPE – compounds protecting cells from measles virus cytopathic effect, primary screen, measles RdRp inhibitor project, single point, MLSMR library, absorbance. Measles virus-infected cells, CPE protection. protection (pct of control), % at 4 µM. actives 1.5% (n = 140,000). AID 841, 2007; in the data active = protection mostly above about 24%, no sharp cut-off; inactive = mostly below about 26%
# CYP2C9 act – human CYP2C9 activators, primary screen, biochemical, luminescence; Cytochrome P450 2C9 (Homo sapiens), P11712; recombinant CYP2C9, luciferin-H conversion; active compounds read high; factor 1 = untreated enzyme, 0 = blocked; activation factor at 5 µM; actives 1.4% (n = 96,000);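 active = activation factor of 2 or more for CYP2C9 at a 5 µM dose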;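 note: 0 = sulfaphenazole-blocked wells and 1 = vehicle-only wells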
# CYP2C19 inh – blockers of cytochrome P450 2C19 activity – biochemical, luminescence, ADME assay, primary screen; CYP2C19 Supersomes, luciferin-H EGE luminescence, 30 min; actives 21% (n = 96,000); P33261; inhibition, % at 5 µM;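 active = CYP2C19 inhibition above a set limit at 5 µM in the primary screen, cut at about 50% in these data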;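 note: plate controls were negative control wells for no effect and 2.5 mM tranylcypromine positive control for full effect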
# Target sequence (P33261 whole entry, looked up): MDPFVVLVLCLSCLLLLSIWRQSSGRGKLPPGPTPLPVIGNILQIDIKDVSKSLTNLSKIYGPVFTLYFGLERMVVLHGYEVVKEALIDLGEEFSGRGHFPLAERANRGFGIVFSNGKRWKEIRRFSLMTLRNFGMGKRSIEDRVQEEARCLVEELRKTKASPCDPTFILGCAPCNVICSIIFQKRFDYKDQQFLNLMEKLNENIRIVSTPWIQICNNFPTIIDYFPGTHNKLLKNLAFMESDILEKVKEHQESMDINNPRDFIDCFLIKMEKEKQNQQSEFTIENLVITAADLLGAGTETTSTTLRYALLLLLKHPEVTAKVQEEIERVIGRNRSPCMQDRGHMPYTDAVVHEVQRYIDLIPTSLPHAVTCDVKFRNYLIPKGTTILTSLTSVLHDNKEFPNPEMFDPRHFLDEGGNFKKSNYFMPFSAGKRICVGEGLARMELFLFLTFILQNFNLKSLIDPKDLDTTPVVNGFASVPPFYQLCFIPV
# CYP2C19 act – human CYP2C19 activators, primary screen, biochemical, luminescence | AID 1025, 2008 | activation factor at 5 µM | recombinant CYP2C19, luciferin-H EGE luminescence; active compounds read high; 0 = fully inhibited enzyme, 1 = untreated enzyme | 96,000 tested, under 10 active | Cytochrome P450 2C19 (Homo sapiens), P33261;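 active = activation factor of at least 2 at 5 µM in the primary screen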;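 note: 0 = wells with 2.5 mM tranylcypromine and 1 = vehicle-only wells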
# Active calls of the source: *; . = no result shown.
SMILES,CYP2C9 inhib,Measles CPE,CYP2C9 act,CYP2C19 inh,CYP2C19 act
CCC1(C(=O)OC)NC(c2ccccc2OC)C2C(=O)N(C)C(=O)C21 (stereo not drawn),-23.3,2.7,1.2,-21.7,1.2
O=C(c1ccccc1)N1CCC(O)(c2ccc3c(c2)OCO3)CC1,.,20.9,.,.,.
COCCn1c(N2CCN(c3ccc(OC)cc3)CC2)nc2c1c(=O)[nH]c(=O)n2C,42.4,2.1,0.6,60.6*,0.4
CCN(CC)c1ccc(NC(=O)CCCCCN2C(=O)c3ccccc3C2=O)cc1,76.3*,24.3,0.2,18.9,0.8
CCOC(=O)C1=C(C)NC(=S)NC1c1ccc(-c2cccc(Cl)c2C)o1 (stereo not drawn),50.3*,10.2,0.5,21.6,0.8
CCOC(=O)C1CCN(CCC(=O)Nc2cccc(Cl)c2)CC1,75.3*,17.5,0.2,52.5*,0.5
O=c1c2ccccc2nnn1CSc1nnc2ccccn12,-8.7,4.1,1.1,48.0,0.5
CCOC(=O)c1nn(-c2ccccc2F)c(C)c1C(C)=O,5.0,12.6,0.9,98.3*,0
CS(=O)(=O)N(CC(=O)N1CCCC1)c1cc(Cl)c(Cl)cc1Cl,45.2,2.1,0.5,90.3*,0.1
O=C(CSc1ncnc2c1oc1ccccc12)Nc1ccccc1C(F)(F)F,84.8*,13.7,0.2,44.1,0.6
CSc1nsc(SC)c1NC(=O)Nc1ccccn1,45.3,2.1,0.5,49.9,0.5
COc1ccc(N(CC(=O)NCc2ccc3c(c2)OCO3)S(C)(=O)=O)cc1OC,13.3,25.2,0.9,19.3,0.8
CC1CC(C)CN(CC(=O)N2CCCc3c2c(=O)oc2ccc(OCc4ccccc4)cc32)C1 (stereo not drawn),84.8*,4.7,0.2,74.9*,0.3
COc1ccc(-c2nnc3c4ccccc4c(C)nn23)cc1,-0.6,4.2,1,22.7,0.8
O=C(Oc1ccc(OC(=O)N2CCOCC2)cc1)c1ccccc1,6.3,21.4,0.9,33.2,0.7
CCN1CCN(c2ccc(NC(=O)c3ccc4c(c3)[nH]c(=O)n4Cc3ccc(F)cc3)cc2)CC1,.,30.0,.,.,.
O=C(NCCn1cc(SCc2ccccc2F)c2ccccc21)c1c(F)cccc1F,.,2.9,.,.,.
CC(=O)NCCn1c(SCC(=O)NCCC(C)C)nc2ccccc2c1=O,10.8,60.5*,0.9,68.8*,0.3
O=C(CSc1nnc(COc2ccc(Cl)cc2)o1)N1c2ccccc2CCc2ccccc21,74.1*,2.1,0.3,27.5,0.7
COc1ncnc2c1oc1nc(C(C)C)c3c(c12)CC(C)(C)OC3,9.6,6.8,0.9,3.2,1
CCOC(=O)c1c(C)[nH]c(C)c1C(=O)CSc1ncccn1,47.4,6.2,0.5,58.9*,0.4
Cc1ccc(S(=O)(=O)N2CCCCC2)cc1NC(=O)COC(=O)CNC(=O)c1cc(Cl)cc([N+](=O)[O-])c1,.,20.2,.,.,.
COc1ccc(S(=O)(=O)N(C)Cc2cccs2)cc1Br,-35.7,17.3,1.4,96.4*,0
COc1cc(C(=O)NCc2nnc(SCC(=O)NCc3ccccc3)o2)cc(OC)c1OC,29.0,5.5,0.7,-0.4,1
COC(=O)c1ccc(CNC(=O)CSc2nnc(COc3ccccc3)n2C)o1,14.9,5.6,0.9,10.0,0.9
SMILES,CYP2C9 inhib,Measles CPE,CYP2C9 act,CYP2C19 inh,CYP2C19 act
Cc1ccc(NC(=O)C2CC(=O)n3ncnc3N2)cc1 (stereo not drawn),15.8,13.4,0.8,-20.1,1.2
CC(=O)/C=C(\C)NCCNc1c(F)c(F)c(CO)c(F)c1F,48.2,11.1,0.5,79.1*,0.2
Cc1ccc(/C=C/C(=O)NCc2cccs2)cc1,.,6.8,.,.,.
O=C(CCn1c(=O)[nH]c2ccccc2c1=O)N1CCN(c2cccc(C(F)(F)F)c2)CC1,35.5,21.0,0.6,67.2*,0.3
Cc1nc(-n2cc(F)c(=O)[nH]c2=O)c2nc(C)oc2n1,0.5,4.6,1,-4.9,1
O=C(CN(Cc1ccc(Cl)c(Cl)c1)S(=O)(=O)c1ccccc1)N/N=C\c1ccc2c(c1)OCO2,64.8*,6.6,0.4,19.4,0.8
CCOC(=O)c1c(Nc2ccccc2N)cc(C)nc1C,5.5,3.5,0.9,71.9*,0.3
CCOC(=O)C1=C(C)N=c2s/c(=C\c3ccc(OC(C)=O)cc3)c(=O)n2C1/C=C/c1ccccc1 (stereo not drawn),.,5.5,.,.,.
